Screens from PubChem BioAssay.
G9a block – qHTS Assay for Inhibitors of Histone Lysine Methyltransferase G9a | hit rate 8.8% among 350,000 | G9a H3K9 monomethylation, AlphaScreen, 2 h | AID 504332, 2011 | Histone-lysine N-methyltransferase EHMT2 (Homo sapiens), Q96KQ7 | Potency, µM (doses to about 102 µM), for inactives: at the top dose activity, negative = inhibition, actives largely listed as inhibitors; further: on the % scale 0 is the no-effect control and ±100 the full control effect; nearly all actives have a fitted effect of over 75% in size
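AlphaScreen detection with an anti-monomethyl H3K9 antibody quantified product after a 2 h room-temperature reaction containing 500 nM biotinylated H3K9 peptide, 20 µM SAM and 20 nM enzyme, which had been preincubated 15 min with compound.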
HP1b binding inh – HTS for Inhibitors of HP1-beta Chromodomain Interactions with Methylated Histone Tails; AlphaScreen HP1-beta / biotin-H3K9me3 peptide binding; Chromobox protein homolog 1 (Homo sapiens), P83916; hit rate 0.56% among 390,000; Potency, µM (top dose mostly 114 µM), for the others: at the highest dose activity change, negative = inhibition, actives largely listed as inhibitors; further: nearly all actives have a fitted effect of over 70% in size
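Compound inhibition of the preformed complex between 50 nM HP1-beta and 50 nM biotinylated H3K9me3 peptide was read by AlphaScreen. Buffer was PBS pH 7.4 with 0.01% Tween-20. Incubations ran 30 min at room temperature, with 10 ug/mL donor/acceptor beads.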
JMJD2A Tudor – qHTS Assay for Inhibitors of JMJD2A-Tudor Domain | AlphaScreen JMJD2A-Tudor / H3K4me3 peptide binding | Potency, µM (top dose mostly 114 µM), without a hit: top-dose activity change, negative = inhibition, hits mostly inhibitors | AID 504339, 2011 | hit rate 4.4% among 390,000; further: on the % scale 0 is the no-effect control and ±100 the full control effect; nearly all actives have a fitted effect of over 50% in size
Sfp PPTase inh – qHTS Assay for Inhibitors of Bacillus subtilis Sfp phosphopantetheinyl transferase (PPTase); hit rate 3.5% among 310,000; AID 1490, 2009; 4'-phosphopantetheinyl transferase ffp (Bacillus subtilis), Q9F4F7; Potency, µM, for the others: largest response in the series, negative = inhibition, hits mostly inhibitors; Biochemical Sfp PPTase activity, qHTS;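 further: the enzyme is Sfp with the accession as filed and its product quenches rhodamine fluorescence; 0% = enzyme reaction without inhibitor and -100% = no enzyme wells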
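Buffer: 50 mM Hepes-Na pH 7.6, 10 mM MgCl2, 0.01% Nonidet P-40, 0.01% BSA. Enzyme 15 nM, pre-exposed to compound 15 min; substrates then added and fluorescence change tracked over 30 min.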
BAZ2B inh – qHTS Assay for Inhibitors of BAZ2B. Bromodomain adjacent to zinc finger domain protein 2B (Homo sapiens), Q9UIF8. AlphaScreen BAZ2B-H3K14Ac peptide displacement. Potency, µM (series often up to 114 µM), for inactives: at the highest dose activity change, negative = inhibition, hits mostly inhibitors. hit rate 4.4% among 360,000. AID 504333, 2011; further: on the % scale 0 is the no-effect control and ±100 the full control effect; nearly all actives have a fitted effect of over 60% in size
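Compounds, titrated to a top concentration of 110 uM, were incubated 30 min at room temperature with preformed BAZ2B/acetyl-K14 H3 peptide complex (50 nM each). Proximity signal was measured by AlphaScreen after 20 min with beads.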
Starred values were filed as active, the others as inactive; ? = inconclusive; nt = no result given; [ ] = remark or other dose. Only some compounds are listed: those with a hit (about 12% of all), similar ones and a draw of the others. The call rests on the fitted dose curve; in most records, active means well fitted curve in the direction sought with a large enough effect; inconclusive means small, poorly fitted or top-dose-only effect, or another doubt; inactive means no such curve, though single readings can be large; an effect the other way counts as inactive or inconclusive. Potency means the concentration at half of the fitted maximal effect.

SMILES	G9a block	HP1b binding inh	JMJD2A Tudor	Sfp PPTase inh	BAZ2B inh
CSCCC(NC(=O)c1ccccc1Br)C(=O)NNC(=O)c1cc(C)oc1C (centres undefined)	nt	34%	-8%	nt	nt
CCOC(=O)c1cccc(NC(=O)COc2ccc3c(C)cc(=O)oc3c2)c1	-47%[59 µM]	44%	-26%	nt	5%
Cc1ccc2cc3cc(C(=O)NCCCN4CCc5ccccc5C4)oc3nc2c1	?	5%	-2%[11.4 µM]	-21%	-9%
CCOC(=O)c1ccc(NC(=O)C(CC)Sc2nc3ncccc3o2)cc1 (centres undefined)	7%[59 µM]	?	-16%	nt	-5%
CCN(CC)CCNc1ncnc2c1sc1nc(N3CCOCC3)c3c(c12)CCCC3	35µM*	-16%	?	4%	-32%
CCN(CC)c1ccc(/C=N/N2CCN(c3ccccn3)CC2)cc1	56µM*	-3%	-14%	18%	-6%
N#C/C(=C/c1ccccc1OCc1ccc(F)cc1)c1ccc(C(=O)O)cc1	?	28%	-15%	4%	?
COc1cccc(CN2CCN(c3cccc(C(F)(F)F)c3)CC2)c1OC	6.3µM*	?	2.2µM*	?	?
COC(=O)CSC1=C(C#N)C(c2cccc(F)c2)CC(=O)N1 (centres undefined)	nt	12%	-16%	20%	0%
CN(CCOc1ccccc1)C(=O)c1ccc(N2CCCC2)c([N+](=O)[O-])c1	50µM*	?	?	-20%	?
O=C(Nc1cccc(S(=O)(=O)N2CCCCC2)c1)c1ccc2ncsc2c1	?	7%	28µM*	5%	56µM*
CCN(CC)C(=O)C1CCCN(Cc2ccc3c(c2)OCO3)C1 (centres undefined)	8.9µM*	-58%	7.1µM*	-30%	?
Cc1ccc(NC(=S)NC2CCCCC2)cc1S(=O)(=O)N(C)C	40µM*	-15%	-22%	-45%	-11%
Cc1cc(C)cc(/C=C/C2OCC(O)C2Oc2ccc(C3CCCC3)cc2)c1 (centres undefined)	nt	nt	nt	7%	nt
O=C(Nc1ccc2c(c1)OCO2)c1cnccn1	?	1%	-18%	-1%	-13%
Fc1ccccc1-c1nc(NCc2ccco2)c2ccccc2n1	nt	-17%	-24%	-3%	?
CN1CCc2c(sc(N)c2C(=O)c2ccc(Cl)cc2)C1	?	9%	?	-9%	-39%
O=C(CSc1cccc[n+]1[O-])c1cccs1	18µM*	15%	-9%	4%	-12%
COc1ccc(CNC(=O)CCC(=O)Nc2cccnc2)cc1	40µM*	42%	-3%	12%	1%
C/C=C/c1ccc(OCCn2cncn2)c(OC)c1	14µM*	?	40µM*	?	50µM*
O=C(c1cccs1)N1CCN(Cc2ccccc2)CC1	-2%[59 µM]	19%	0%	28%	0%
CCCCN(C(=O)c1cccc(S(=O)(=O)N2CC(C)OC(C)C2)c1)c1c(N)n(CC(C)C)c(=O)[nH]c1=O (centres undefined)	nt	12%	-9%	8%	2%
C=CCn1c(NC(=O)c2ccc(C)cc2)nc2ccccc21	45%	44%	-9%	23%	-23%
CC(C)Oc1ccc(C(=O)NCC(c2ccc(N(C)C)cc2)N2CCc3ccccc32)cc1 (centres undefined)	14µM*	?	7.1µM*	nt	16µM*
COCCn1c(=O)cnc2cnc(OCc3ccccc3)nc21	-12%[12.7 µM]	nt	nt	5%	nt
SMILES	G9a block	HP1b binding inh	JMJD2A Tudor	Sfp PPTase inh	BAZ2B inh
CC(C)CC(NC(N)=O)C(=O)OCC(=O)Nc1ccc(OC(F)F)cc1 (centres undefined)	-7%	3%	40µM*	18%	-9%
C=CCn1c(CNC(=O)c2cccs2)nnc1SCc1ccc(Cl)cc1Cl	-1%	-2%	-9%	5%	0%
COc1ccc(-c2cc(=O)oc3c(C)c(O)c(CN(C)C)cc23)cc1	-10%[12.7 µM]	2%	22µM*	-7%	-9%
CC(=O)c1ccc(Sc2ccccc2N)c([N+](=O)[O-])c1	45µM*	-22%	?	2%	?
CCC[n+]1c(C)sc2c3c(ccc21)CCCC3	50µM*	40µM*	45µM*	-4%	-23%
CCOc1ccc(C2CC(c3c(O)n(C4CCCCC4)c(=O)[nH]c3=O)=Nc3ccccc3S2)cc1 (centres undefined)	-10%[59 µM]	-2%	-27%	nt	?
CCN(CC)C(=O)Cn1cnc2ccccc2c1=O	20µM*	44%	-7%	0%	22%
O=C(CSc1n[nH]c(=O)[nH]c1=O)Nc1ccc(SC(F)F)cc1	nt	19%	-20%	nt	nt
Cc1cccc(C(C)(C)C)c1OCCN1CCCC1	25µM*	?	4.5µM*	-45%	-9%
C/C(=N\Nc1ccc2nncn2n1)c1ccccn1	4%	27%	22µM*	4%	8.9µM*
CCOc1ccc(NC(=O)c2ccccn2)cc1	-4%[59 µM]	18%	16µM*	10%	8%
COc1cc(C2C(C(=O)c3cccs3)=C(O)C(=O)N2CCN2CCOCC2)cc(OC)c1OC (centres undefined)	?	40%	2%	5%	2%
CC(=O)c1sc2nc(C)c3c(c2c1N)CCCC3	6%	85%	22%	?	-14%
C(=N\Nc1ccc2nncn2n1)/c1ccccn1	-4%	26%	?	32µM*	-27%
CSc1ccc(NC(N)=S)cc1	-25%	25%	-5%	5%	-25%
O=C(CCS(=O)(=O)c1ccc(Br)cc1)NCc1ccco1	-21%[59 µM]	43%	2%	-2%	50µM*
O=C(CCS(=O)(=O)c1ccccc1)Nc1nc2cc3c(cc2s1)OCCO3	?	38%	-25%	-18%	79µM*
COc1cc(F)c(S(=O)(=O)N2CCN(S(=O)(=O)c3ccc(NC(C)=O)cc3)CC2)c(F)c1	nt	nt	-19%	nt	nt
CC(C)C[C@H]1CNC(=S)N1CC1CCN(CCCC2CCCCC2)CC1	nt	22%	-9%	nt	nt
CCN1CCC(O)(/C=C/c2ccc(C(C)C)cc2)C(C(=O)/C=C/c2ccc(C(C)C)cc2)C1 (centres undefined)	nt	?	32µM*	nt	nt
O=C1NC2CCCCC2C(=O)N1OS(=O)(=O)c1ccccc1 (centres undefined)	nt	50µM*	?	nt	nt
Nn1c(-c2ccco2)n[nH]c1=S	8.9µM*	?	7.1µM*	56µM*	50µM*
O=C1N=c2ccccc2=C1c1[nH]c(=S)[nH]c1O	?	-9%	-23%	0%	?
CCOC(=O)Cc1c(C)nc2c(-c3ccc(Cl)cc3)c(C)[nH]n2c1=O	50µM*	37%	-18%	-2%	8%
CCCOc1ccc(N2C(=O)CC(NCCNc3ccc([N+](=O)[O-])cn3)C2=O)cc1 (centres undefined)	13µM*	33%	-18%	-7%	-26%
CC(=O)N1c2ccccc2C(=O)C1N1CCN(c2cccc(C(F)(F)F)c2)CC1 (centres undefined)	-11%[59 µM]	8%	?	nt	?
